A short description of experiment [1]: ATG_GRE_CIS: Attagene CIS-FACTORIAL HepG2 Assay for human Glucocorticoid Response Elements (GRE) (AID 2282947). The note with it: HepG2 GRE cis-reporter, Attagene multiplex mRNA; actives raise or lower the signal. The method, boiled down:
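Reporter transcripts read by RT-PCR with capillary electrophoresis fluorescence after a 24 h chemical exposure of HepG2 cells transiently transfected with multiple cis-element reporter units. Gain or loss fitted against DMSO.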

Experiment [2] is described as follows: ATG_ISRE_CIS: Attagene CIS-FACTORIAL HepG2 Assay for human Interferon Regulatory Factor 1 (IRF1) binding to an Interferon-Stimulated Response Element (ISRE) (AID 2282948). The note with it: HepG2 ISRE cis-reporter (Attagene), mRNA transcription readout; actives raise or lower the signal. The procedure, abridged: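 Endogenous transcription factor activity read as reporter transcript abundance via RT-PCR and capillary electrophoresis. HepG2 cells transiently transfected, 24 h chemical exposure. Gain or loss fitted against DMSO baseline.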

The nature of experiment [3]: ATG_M_32_CIS: Attagene CIS-FACTORIAL HepG2 Assay for M32 Transcription Factor (Internal Marker) (AID 2282949).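 Further: background control marker of the multiplexed CIS panel rather than a real target.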 The note with it: HepG2 Attagene cis-factorial M32 reporter, mRNA; actives raise or lower the signal. The method, boiled down: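 HepG2 transfectants (cis-regulated reporter transcription units) dosed 24 h. Reporter mRNA by RT-PCR plus CE, analysed as gain or loss relative to DMSO.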

Experiment [4] in a line: ATG_M_06_CIS: Attagene CIS-FACTORIAL HepG2 Assay for M06 Transcription Factor (Internal Marker) (AID 2282950). The note with it: HepG2 Attagene CIS-FACTORIAL M06 internal marker reporter; actives raise or lower the signal. The method, boiled down: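 Steps: transfect HepG2 with multiplexed cis-element reporter constructs; dose chemical 24 h; extract RNA with DNase treatment; reverse-transcribe, PCR-amplify, 6-FAM label, HpaI digest; separate fragments by capillary electrophoresis. Activity fitted both directions versus DMSO.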

Experiment [5] concerns the target Hypoxia-inducible factor 1-alpha (Homo sapiens) (UniProt Q16665). Nature of the experiment: ATG_HIF1a_CIS: Attagene CIS-FACTORIAL HepG2 Assay for human Hypoxia Inducible Factor 1 (HIF1A) (AID 2282951). The note with it: HepG2 Attagene cis-factorial HIF1a reporter transcription; actives raise or lower the signal. The procedure, abridged: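 Transient MRTU transfection of human HepG2 liver cells, 24 h compound treatment, then total RNA isolation, oligo(dT) reverse transcription, PCR amplification, fluorescent labelling and capillary electrophoresis of reporter fragments. Gain or loss relative to DMSO.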

In experiment [6] the target is Hepatocyte nuclear factor 6 (Homo sapiens) (UniProt Q9UBC0). The experiment in a line: ATG_HNF6_CIS: Attagene CIS-FACTORIAL HepG2 Assay for human Hepatocyte Nuclear Factor 6 (HNF6) (AID 2282952). Particulars: HepG2 Attagene cis-factorial HNF6 reporter transcription; actives raise or lower the signal. The method, boiled down:
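Activity values derive from bidirectional fitting against DMSO of reporter mRNA levels, measured by capillary electrophoresis of labelled RT-PCR products from HepG2 cells exposed 24 h.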

Experiment [7] can be described thus: ATG_MRE_CIS: Attagene CIS-FACTORIAL HepG2 Assay for human Metal Responsive Element (MRE) (AID 2282954). Particulars: HepG2 MRE cis-reporter transcription, Attagene multiplex; actives raise or lower the signal. The method, boiled down: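 Endogenous MRE-dependent transcription read as reporter mRNA in transiently transfected human HepG2 cells at 24 h. RNA reverse-transcribed, PCR-amplified, labelled and resolved by capillary electrophoresis; gain or loss relative to DMSO.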

Experiment [8] is described as follows: ATG_PXRE_CIS: Attagene CIS-FACTORIAL HepG2 Assay for human Pregnane X Receptor Element (PXRE) (AID 2282957). Particulars: HepG2 Attagene CIS-FACTORIAL PXRE reporter, mRNA; actives raise or lower the signal. The method, boiled down:
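Fluorescent capillary electrophoresis of amplified reporter cDNA gave the signal, collected 24 h after dosing HepG2 cells that held transfected cis-element reporter constructs.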

Experiment [9] in a line: ATG_PPRE_CIS: Attagene CIS-FACTORIAL HepG2 Assay for human Peroxisome Proliferator-activated Response Element (PPRE) (AID 2282958). The note with it: HepG2 PPRE cis-element reporter, Attagene transcription factor profiling; actives raise or lower the signal. The procedure, abridged: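 HepG2, transient MRTU transfection (cis promoter elements, endogenous TFs). 24 h dosing. RNA → oligo(dT) RT → PCR → 6-FAM primer extension → HpaI digest → CE. Bidirectional fit vs DMSO.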

A short description of experiment [10]: ATG_RORE_CIS: Attagene CIS-FACTORIAL HepG2 Assay for human RAR-related Orphan Receptor Element (RORE) (AID 2282959). Particulars: HepG2 Attagene cis-factorial RORE reporter, mRNA; actives raise or lower the signal. The procedure, abridged: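 Transient MRTU transfection of human HepG2 liver cells (FuGene 6); 24 h compound exposure; TriZol RNA, oligo(dT) RT, PCR, FAM labeling, HpaI cut, CE fragment analysis. DMSO = negative control/baseline.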

Experiment [11] can be described thus: ATG_Sox_CIS: Attagene CIS-FACTORIAL HepG2 Assay for human SRY-box transcription factor (SOX) (AID 2282960). Particulars: HepG2 Attagene cis-factorial SOX reporter, mRNA; actives raise or lower the signal. The procedure, abridged: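 Endogenous factor activity in human liver HepG2 cells carrying transfected cis-regulated reporter units. RNA taken 24 h post-dose, reverse-transcribed, PCR-amplified and sized by capillary electrophoresis. Gain or loss of signal fitted relative to DMSO.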

For experiment [12], the target named is Transcription factor Sp1 (Homo sapiens) (UniProt P08047). Nature of the experiment: ATG_Sp1_CIS: Attagene CIS-FACTORIAL HepG2 Assay for human Specificity Protein 1 (Sp1) (AID 2282961). The note with it: HepG2 Sp1 cis-reporter transcription, actives raise or lower the signal. The method, boiled down:
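Transient MRTU-transfected HepG2, 24 h compound exposure. Total RNA → oligo(dT) RT → PCR of reporter → 6-FAM primer extension → HpaI digest → CE. Endpoint fitted both directions vs DMSO.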

Experiment [13] can be described thus: ATG_SREBP_CIS: Attagene CIS-FACTORIAL HepG2 Assay for human Sterol Regulatory Element Binding (SREBP) (AID 2282962). Particulars: HepG2 Attagene cis-factorial SREBP reporter, mRNA; actives raise or lower the signal. The procedure, abridged: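 Endogenous SREBP activity read as cis-element-driven reporter transcript in transiently transfected HepG2, 24 h post-dosing; quantified via RT-PCR plus capillary electrophoresis of fluorescent fragments. Gain or loss of signal fitted relative to DMSO baseline.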

Experiment [14] deals with Signal transducer and activator of transcription 3 (Homo sapiens) (UniProt P40763). The experiment in a line: ATG_STAT3_CIS: Attagene CIS-FACTORIAL HepG2 Assay for human Signal Transducer and Activator of Transcription 3 (STAT3) (AID 2282963). Particulars: HepG2, Attagene cis-factorial STAT3 reporter transcription; actives raise or lower the signal. The method, boiled down:
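Readout is reporter transcript quantified by RT-PCR and capillary electrophoresis, with 6-FAM primer extension and HpaI digestion. Total RNA is taken 24 h after dosing transiently transfected HepG2 carrying cis-regulated reporter units. Bidirectional fit against DMSO.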

Experiment [15] in a line: ATG_TA_CIS: Attagene CIS-FACTORIAL HepG2 Assay for human TA Basal Promoter (AID 2282964). The note with it: HepG2 Attagene CIS-factorial TA basal promoter reporter; actives raise or lower the signal. The procedure, abridged:
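Steps: transfect HepG2 with MRTUs; dose 24 h; isolate RNA, DNase-treat, reverse-transcribe; PCR and FAM-label reporter cDNA; digest with HpaI 2h at 37 C; run capillary electrophoresis. Activity fitted both directions against DMSO.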

Experiment [16] can be described thus: ATG_TCF_b_cat_CIS: Attagene CIS-FACTORIAL HepG2 Assay for human T-Cell-Factor with beta-catenin (TCF/b-cat) (AID 2282965). The note with it: HepG2 TCF/beta-catenin cis-reporter transcription, actives raise or lower the signal. The procedure, abridged: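 Endogenous transcription factor activity is captured through cis-promoter reporter constructs transiently introduced into human HepG2 liver cells. Induced reporter mRNA is measured after 24 h and fitted bidirectionally relative to DMSO.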

Experiment [17] in a line: ATG_TAL_CIS: Attagene CIS-FACTORIAL HepG2 Assay for human TAL Basal Promoter (AID 2282966).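 Further: background control endpoint measuring basal TAL promoter reporter mRNA not a specific factor.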 Particulars: HepG2 Attagene cis-factorial TAL promoter reporter; actives raise or lower the signal. The method, boiled down:
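Transiently transfected HepG2 (cis-regulated reporter units), 24 h treatment, mRNA read by fluorescent CE after RT-PCR; bidirectional fit, DMSO baseline.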

Experiment [18] addresses Heat shock factor protein 1 (Homo sapiens) (UniProt Q00613). Nature of the experiment: ATG_HSE_CIS: Attagene CIS-FACTORIAL HepG2 Assay for human Heat Shock Transcription Factor 1 (HSE) (AID 2282953). Particulars: HepG2 HSE cis-reporter, Attagene RNA transcription; actives raise or lower the signal. The procedure, abridged:
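Cells were transfected with cis-element-driven reporter constructs, dosed for 24 h, then total RNA was reverse-transcribed and reporter cDNA amplified, FAM-labelled and digested with HpaI. Fragments were resolved by capillary electrophoresis; gain or loss was fitted against DMSO.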

Experiment [19] in a line: ATG_PBREM_CIS: Attagene CIS-FACTORIAL HepG2 Assay for human Phenobarbital-responsive Enhancer Module (PBREM) (AID 2282955). Particulars: HepG2 PBREM cis-reporter, Attagene multiplexed transcription; actives raise or lower the signal. The method, boiled down:
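Endogenous transcription factors in human liver HepG2 cells drive a PBREM cis-element reporter, whose transcript level after 24 h treatment is quantified by RT-PCR with capillary electrophoresis; activity fitted in both directions against DMSO.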

Outcome and AC50 data for three compounds are collected here from PubChem BioAssay (EPA / NIEHS).

Values joined by “and” are separate entries in the source; they are usually repeats but may differ in a detail not shown here. Equal entries are not always repeated. Some compounds were tested as several samples or in several runs, with calls that do not always agree. Active and inactive are the calls of the source. How the source made its calls: active means hit-call score of the fitted dose curve at least 0.9, where 1 is the maximum; inactive means score below 0.9.

Chain of Hypoxia-inducible factor 1-alpha (Homo sapiens) (Q16665 whole entry, looked up, the tested form may be a part): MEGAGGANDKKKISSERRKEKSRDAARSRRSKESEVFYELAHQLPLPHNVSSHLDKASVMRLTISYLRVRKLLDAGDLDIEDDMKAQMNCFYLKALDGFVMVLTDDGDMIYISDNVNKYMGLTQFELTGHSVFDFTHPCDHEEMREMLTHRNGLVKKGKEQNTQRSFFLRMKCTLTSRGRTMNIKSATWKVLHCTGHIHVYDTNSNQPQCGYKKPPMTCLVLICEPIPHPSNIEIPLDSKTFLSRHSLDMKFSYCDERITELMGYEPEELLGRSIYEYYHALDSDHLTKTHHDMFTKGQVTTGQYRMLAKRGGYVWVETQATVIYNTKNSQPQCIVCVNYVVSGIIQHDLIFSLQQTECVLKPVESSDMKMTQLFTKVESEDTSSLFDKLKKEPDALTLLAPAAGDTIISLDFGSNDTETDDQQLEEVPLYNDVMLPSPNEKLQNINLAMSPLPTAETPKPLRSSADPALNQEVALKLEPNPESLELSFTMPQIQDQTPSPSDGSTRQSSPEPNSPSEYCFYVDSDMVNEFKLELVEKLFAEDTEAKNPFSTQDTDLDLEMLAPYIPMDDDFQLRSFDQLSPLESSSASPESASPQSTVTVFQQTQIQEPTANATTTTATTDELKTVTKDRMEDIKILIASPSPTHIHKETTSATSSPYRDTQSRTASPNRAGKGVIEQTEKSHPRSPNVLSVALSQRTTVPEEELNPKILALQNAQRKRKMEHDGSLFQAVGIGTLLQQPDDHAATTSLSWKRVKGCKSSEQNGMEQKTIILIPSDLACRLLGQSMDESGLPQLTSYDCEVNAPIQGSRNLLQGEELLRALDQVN
Chain of Transcription factor Sp1 (Homo sapiens) (P08047 whole entry, looked up): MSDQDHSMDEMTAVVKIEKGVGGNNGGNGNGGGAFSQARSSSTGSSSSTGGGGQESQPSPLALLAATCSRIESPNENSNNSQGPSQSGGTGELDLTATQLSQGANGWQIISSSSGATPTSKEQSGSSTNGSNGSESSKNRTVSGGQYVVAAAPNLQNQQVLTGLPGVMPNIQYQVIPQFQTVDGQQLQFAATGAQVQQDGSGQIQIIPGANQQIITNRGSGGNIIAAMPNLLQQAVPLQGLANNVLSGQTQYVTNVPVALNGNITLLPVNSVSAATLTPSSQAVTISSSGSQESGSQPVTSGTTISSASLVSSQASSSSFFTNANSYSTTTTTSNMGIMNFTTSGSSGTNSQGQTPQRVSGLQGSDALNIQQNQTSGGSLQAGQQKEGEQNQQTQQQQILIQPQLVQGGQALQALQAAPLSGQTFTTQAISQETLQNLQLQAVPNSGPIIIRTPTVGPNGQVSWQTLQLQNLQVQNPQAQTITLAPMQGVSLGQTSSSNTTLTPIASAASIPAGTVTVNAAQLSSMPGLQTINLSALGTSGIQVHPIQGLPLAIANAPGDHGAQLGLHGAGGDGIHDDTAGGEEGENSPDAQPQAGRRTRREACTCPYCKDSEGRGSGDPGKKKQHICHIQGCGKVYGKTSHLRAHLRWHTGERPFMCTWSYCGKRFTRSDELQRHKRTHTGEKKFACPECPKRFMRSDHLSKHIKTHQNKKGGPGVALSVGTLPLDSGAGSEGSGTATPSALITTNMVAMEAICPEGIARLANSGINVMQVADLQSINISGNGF
Chain of Hepatocyte nuclear factor 6 (Homo sapiens) (Q9UBC0 whole entry, looked up): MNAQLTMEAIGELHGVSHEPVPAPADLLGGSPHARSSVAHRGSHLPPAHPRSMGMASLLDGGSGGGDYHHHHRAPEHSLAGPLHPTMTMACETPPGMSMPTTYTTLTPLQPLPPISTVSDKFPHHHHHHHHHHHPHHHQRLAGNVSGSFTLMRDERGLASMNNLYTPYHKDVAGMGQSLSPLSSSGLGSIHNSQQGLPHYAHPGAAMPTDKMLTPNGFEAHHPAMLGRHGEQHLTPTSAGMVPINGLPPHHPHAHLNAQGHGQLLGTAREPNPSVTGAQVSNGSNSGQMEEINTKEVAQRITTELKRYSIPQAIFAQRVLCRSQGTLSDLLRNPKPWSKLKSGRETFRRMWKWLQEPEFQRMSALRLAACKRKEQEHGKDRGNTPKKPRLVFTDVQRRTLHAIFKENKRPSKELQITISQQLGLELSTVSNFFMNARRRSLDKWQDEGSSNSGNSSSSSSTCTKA
Chain of Signal transducer and activator of transcription 3 (Homo sapiens) (P40763 whole entry, looked up): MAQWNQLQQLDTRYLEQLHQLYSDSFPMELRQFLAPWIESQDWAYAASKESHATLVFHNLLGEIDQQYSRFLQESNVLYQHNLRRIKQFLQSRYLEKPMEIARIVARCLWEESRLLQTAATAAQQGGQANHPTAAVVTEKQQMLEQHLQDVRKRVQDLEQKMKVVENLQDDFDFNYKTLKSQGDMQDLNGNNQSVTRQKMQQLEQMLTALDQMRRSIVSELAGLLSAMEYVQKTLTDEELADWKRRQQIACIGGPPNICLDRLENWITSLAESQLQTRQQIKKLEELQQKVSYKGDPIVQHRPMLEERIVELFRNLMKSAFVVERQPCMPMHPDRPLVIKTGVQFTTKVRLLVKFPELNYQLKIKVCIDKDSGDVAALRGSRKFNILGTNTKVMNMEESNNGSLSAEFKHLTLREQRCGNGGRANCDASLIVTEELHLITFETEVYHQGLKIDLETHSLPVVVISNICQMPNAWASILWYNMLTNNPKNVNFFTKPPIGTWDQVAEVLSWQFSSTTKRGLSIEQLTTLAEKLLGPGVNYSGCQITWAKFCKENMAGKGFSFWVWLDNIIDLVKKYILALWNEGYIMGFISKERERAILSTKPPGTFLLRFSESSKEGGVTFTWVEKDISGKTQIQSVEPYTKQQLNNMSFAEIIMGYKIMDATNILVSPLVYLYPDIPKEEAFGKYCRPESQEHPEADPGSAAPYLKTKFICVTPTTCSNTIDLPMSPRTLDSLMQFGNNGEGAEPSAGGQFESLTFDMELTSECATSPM
Chain of Heat shock factor protein 1 (Homo sapiens) (Q00613 whole entry, looked up, the tested form may be a part): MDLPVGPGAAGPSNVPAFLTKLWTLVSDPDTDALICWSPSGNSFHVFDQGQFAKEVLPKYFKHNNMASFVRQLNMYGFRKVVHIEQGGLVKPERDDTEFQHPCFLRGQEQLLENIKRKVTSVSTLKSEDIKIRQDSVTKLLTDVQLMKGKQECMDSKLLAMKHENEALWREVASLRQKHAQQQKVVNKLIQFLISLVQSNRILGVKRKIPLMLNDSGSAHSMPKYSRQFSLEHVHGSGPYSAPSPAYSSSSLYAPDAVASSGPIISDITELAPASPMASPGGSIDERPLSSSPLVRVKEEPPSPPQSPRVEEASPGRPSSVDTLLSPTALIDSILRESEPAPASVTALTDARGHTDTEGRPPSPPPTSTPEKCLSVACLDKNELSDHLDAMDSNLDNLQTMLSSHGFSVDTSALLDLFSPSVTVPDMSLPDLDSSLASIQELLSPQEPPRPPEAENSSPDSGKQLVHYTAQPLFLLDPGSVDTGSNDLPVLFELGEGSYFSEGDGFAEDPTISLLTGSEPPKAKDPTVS

The AC50 is the midpoint of the concentration-response curve, whichever way the signal moves. In the case of `CCc1ccc(O)c(C(C)(C)C)c1`, the outcome in [1], in experiment [2], in experiment [3], in [4], in experiment [6] and in experiment [7] was inactive. Besides, the call in experiment [10], in experiment [11], in experiment [12], in experiment [13], in [14] and in experiment [15] was inactive. Besides, the call in experiment [16] and in experiment [17] was inactive. Besides, the figures for the AC50 in [5], in experiment [8] and in [9] were 56.3 µM (active), 15.9 µM (active) and 42 µM (active), respectively.
`Cc1nc(-c2ccccn2)ncc1C(=O)Nn1cc(C)c2cc(F)ccc21`: the call in [1], in [2], in [3], in [4], in [6] and in experiment [18] was inactive. Moreover, the call in [7], in [19], in [9], in [10], in experiment [11] and in experiment [12] was inactive. In addition, the result in experiment [13], in experiment [14], in experiment [16] and in [17] was inactive. The figures for the half-maximal activity concentration (AC50) in experiment [5] and in experiment [8] were 48 µM (active) and 4.24 µM (active), respectively.
With `OC(O)(C(F)C(O)(O)C(F)(F)F)C(F)(F)F`, the compound was called inactive in [1], in experiment [3], in experiment [4], in experiment [5], in [6] and in experiment [7]. Besides, the outcome in experiment [19], in experiment [8], in experiment [9], in [10], in [11] and in experiment [14] was inactive. Moreover, the result in experiment [16] was inactive. In addition, the concentration at half-maximal activity (AC50) in experiment [2] is 27.8 µM (active) and 9.44 µM (active); in experiment [9], 3.62 µM (active); in [12], 64.6 µM (active) and 96.6 µM (active); in experiment [13] it was 66.4 µM (active) and 37.5 µM (active); in [16] it was 3.07 µM (active); in experiment [17], 51.9 µM (active) and 25.8 µM (active).
